High-throughput results as filed in PubChem BioAssay.
In the library only some 12% were active in any assay of this set; here they are far more common.
Cl transport mod: modulates chloride dependent transport by human KCC2; Q9H2X9; KCC2 cells, thallium flux FluoZin-2 fluorescence; B-score of Tl+ flux slope (higher = more flux/activation; lower = inhibition) at 10 µM; 190,000 tested, 2.2% active; AID 1456;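 active = thallium flux slope and its plate-corrected score both differing from the plate sample mean at a set confidence after two filtering rounds, in either direction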;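 note: slope of fluorescence scaled to starting intensity during 10 to 20 s after thallium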
L major viab: Leishmania major promastigote growth inhibition; 200,000 tested, 9% active; inhibition, % at 10 µM; Leishmania major promastigotes, resazurin fluorescence viability; in the data active = inhibition above about 50%;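 note: promastigotes grown with compound for 44 hours at 28 °C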
WT yeast gro inh: growth inhibition of WT yeast, mitochondrial fusion screen; mitochondrial fusion phenotypic screen, WT strain; inhibition, % at 10 µM; 190,000 tested, 2.1% active; AID 1362; in the data active = inhibition above about 58%; tested in S. cerevisiae
m-calpain inh: blocks pig calpain II enzyme activity; purified calpain II, fluorogenic peptide substrate, 30 min; inhibition, % at 16 µM; 220,000 tested, 0.37% active; AID 1236;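 active = inhibition above about 50%, limit read from the data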
ROMK primary: modulates human ROMK potassium channel activity | B-score at 10 µM | 130,000 tested, 2% active | Tet-inducible ROMK, thallium flux fluorescence; actives lie on both sides | AID 1918;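 active = signal ratio slope over the read window, or its plate-corrected B-score, at least 3 SD from the plate mean, either direction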;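 note: B-score of the F/F0 ratio slope over 7 to 12 s after thallium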
Target sequence (P48048 whole entry, looked up): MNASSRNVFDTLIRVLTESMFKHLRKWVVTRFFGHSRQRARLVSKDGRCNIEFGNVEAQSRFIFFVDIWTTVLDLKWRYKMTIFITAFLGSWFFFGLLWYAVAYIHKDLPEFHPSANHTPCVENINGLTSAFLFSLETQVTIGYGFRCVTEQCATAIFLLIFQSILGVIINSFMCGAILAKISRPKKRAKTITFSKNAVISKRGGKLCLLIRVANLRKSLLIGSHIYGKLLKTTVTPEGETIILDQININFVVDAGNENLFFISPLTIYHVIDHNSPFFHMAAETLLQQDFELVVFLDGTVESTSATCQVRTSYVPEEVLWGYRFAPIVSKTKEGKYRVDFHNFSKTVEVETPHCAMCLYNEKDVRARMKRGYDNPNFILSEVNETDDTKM
A number is an active result.

How did COC1CCCCC1Nc1ccc(C)c(C)c1 (stereo not drawn) do in these assays?
Cl transport mod: inactive; L major viab: inactive; WT yeast gro inh: inactive; m-calpain inh: inactive; ROMK primary: inactive

How did O=C(Nc1nnc(COc2ccc(Cl)cc2)s1)c1ccco1 do in these assays?
Cl transport mod: inactive; L major viab: inactive; WT yeast gro inh: inactive; m-calpain inh: inactive; ROMK primary: inactive

How did NC(=O)N/N=C(/CCCCCC/C(=N\NC(N)=O)c1ccccc1)c1ccccc1 do in these assays?
Cl transport mod: inactive; m-calpain inh: inactive

What do the screens show for `COc1ccc(NS(=O)(=O)c2ccc(S(=O)(=O)N3CCOCC3)cc2)cc1`?
Cl transport mod: inactive; L major viab: inactive; WT yeast gro inh: inactive; m-calpain inh: inactive; ROMK primary: inactive

Results for COc1ccc(CNC(=O)CN(C(=O)Cn2nnc(-c3ccccc3F)n2)c2ccc(C)cc2)cc1 ?
Cl transport mod: inactive; L major viab: inactive; WT yeast gro inh: inactive; m-calpain inh: inactive; ROMK primary: inactive

Results for COCCNC(=S)NNC(=O)c1ccco1 ?
Cl transport mod: inactive; L major viab: inactive; WT yeast gro inh: inactive; m-calpain inh: inactive; ROMK primary: inactive

What do the screens show for `CCOC(=O)c1c(NC(=O)CCN2CCOCC2)sc(C)c1-c1ccccc1`?
L major viab: 52; WT yeast gro inh: inactive; m-calpain inh: inactive; ROMK primary: inactive

What do the screens show for `O=[N+]([O-])c1cccnc1N1CCC(c2cc(-c3ccc(Cl)cc3Cl)n[nH]2)CC1`?
Cl transport mod: inactive; L major viab: inactive; WT yeast gro inh: 65.2; m-calpain inh: inactive; ROMK primary: inactive

What do the screens show for `O=C1CCCCC1C(Nc1ccc(Br)cc1)c1ccccc1` (stereo not drawn)?
Cl transport mod: inactive; L major viab: inactive; WT yeast gro inh: 65; m-calpain inh: inactive; ROMK primary: inactive

What do the screens show for `CC(=O)NC(=S)Nc1ccc(S(=O)(=O)N(C)Cc2ccccc2)cc1`?
Cl transport mod: inactive; L major viab: inactive; WT yeast gro inh: inactive; m-calpain inh: inactive; ROMK primary: inactive

How did O=C1C2(CCCC13COC(c1ccc(O)cc1)OC3)COC(c1ccc(O)cc1)OC2 (stereo not drawn) do in these assays?
Cl transport mod: inactive; m-calpain inh: inactive

What do the screens show for `C/C(=N/NC(=O)c1ccccn1)c1c[nH]c2ccccc12`?
Cl transport mod: inactive; m-calpain inh: inactive

Results for O=C(CCn1ccnc1)Nc1ccc2ccccc2c1 ?
Cl transport mod: inactive; L major viab: 73.9; WT yeast gro inh: inactive; m-calpain inh: inactive; ROMK primary: inactive

Results for Cn1cc(Cl)c(C(=O)OCC(=O)Nc2nc(-c3ccc(Br)cc3)cs2)n1 ?
L major viab: 100.0; WT yeast gro inh: inactive; m-calpain inh: inactive; ROMK primary: inactive

Results for O=C(c1ccc2c(c1)N(Cc1cccc(Cl)c1)C(=O)c1ccccc1S2(=O)=O)N1CCN(c2ccccn2)CC1 ?
L major viab: 98; WT yeast gro inh: inactive; m-calpain inh: inactive; ROMK primary: inactive

Results for Cc1cc(C)c(S(=O)(=O)c2ccccc2)c(Cl)n1 ?
L major viab: inactive; WT yeast gro inh: inactive; m-calpain inh: inactive

What do the screens show for `COc1ccc2nc(N3CCOCC3)cc(C)c2c1`?
Cl transport mod: inactive; L major viab: inactive; WT yeast gro inh: inactive; m-calpain inh: inactive

How did CCCCn1c(NC(=O)c2ccco2)c(S(=O)(=O)c2ccc(C)cc2)c2nc3ccccc3nc21 do in these assays?
Cl transport mod: inactive; L major viab: inactive; WT yeast gro inh: inactive; m-calpain inh: inactive; ROMK primary: inactive

Results for CC1(C)Cc2cccc(C(=O)NC3CCN(Cc4ccccc4)CC3)c2O1 ?
m-calpain inh: inactive

What do the screens show for `Cc1csc2ncnc(N3CCN(C(=O)Nc4ccc(OC(F)(F)F)cc4)CC3)c12`?
Cl transport mod: inactive; m-calpain inh: 56.8; ROMK primary: inactive

Results for O=C(CSc1nncn1-c1cccnc1)N(c1ccccc1)c1ccccc1 ?
Cl transport mod: inactive; L major viab: inactive; WT yeast gro inh: inactive; m-calpain inh: inactive; ROMK primary: inactive

How did CN1CCN(S(=O)(=O)c2cccc([N+](=O)[O-])c2)CC1 do in these assays?
Cl transport mod: inactive; L major viab: inactive

Results for CSc1ccccc1NC(=O)c1cccs1 ?
L major viab: inactive; WT yeast gro inh: inactive; m-calpain inh: inactive; ROMK primary: inactive

What do the screens show for `Clc1cccc(-c2cc3nc4c(c(NCc5ccco5)n3n2)CCCC4)c1`?
Cl transport mod: inactive; L major viab: 52.6; WT yeast gro inh: inactive; m-calpain inh: inactive; ROMK primary: inactive

What do the screens show for `Cc1ccc2cc(/C=N/Nc3nc4ccccc4[nH]3)c(Cl)nc2c1`?
Cl transport mod: inactive; L major viab: inactive; WT yeast gro inh: 59; m-calpain inh: inactive

Results for Cc1cc(NC(=O)CSc2nncn2N)no1 ?
Cl transport mod: inactive; L major viab: inactive; WT yeast gro inh: inactive; m-calpain inh: inactive; ROMK primary: inactive

Results for CCc1cc2ccc(C)cc2nc1SCC(=O)N1CCN(C(=O)c2ccco2)CC1 ?
L major viab: inactive; WT yeast gro inh: inactive; m-calpain inh: inactive; ROMK primary: inactive

Results for COC(=O)CSc1snnc1-c1ccc(Cl)cc1Cl ?
Cl transport mod: inactive; L major viab: inactive; WT yeast gro inh: inactive; m-calpain inh: inactive

How did O=C1CCCC(O)=C1C1C2=C(CCCC2=O)Oc2ccccc21 (stereo not drawn) do in these assays?
L major viab: inactive; WT yeast gro inh: inactive; m-calpain inh: inactive; ROMK primary: inactive

Results for O=C(Nc1ccc(NC(=O)C2CCCCC2)nc1)c1ccco1 ?
Cl transport mod: inactive; L major viab: 86; WT yeast gro inh: inactive; m-calpain inh: inactive

What do the screens show for `c1ccc2c(C3=NNC(=NC4CC4)SC3)c[nH]c2c1`?
Cl transport mod: inactive; L major viab: 96.8; WT yeast gro inh: inactive; m-calpain inh: inactive; ROMK primary: inactive

How did COc1ccccc1-c1nnc(SCC(=O)O)n1-c1ccc(C)cc1 do in these assays?
Cl transport mod: inactive; L major viab: inactive; WT yeast gro inh: inactive; m-calpain inh: inactive; ROMK primary: inactive

Results for O=c1c2cc(F)ccc2[nH]c(=S)n1CCCN1CCOCC1 ?
Cl transport mod: 6.4; L major viab: inactive; WT yeast gro inh: inactive; m-calpain inh: inactive

Results for CNC(CC(=O)c1ccc([N+](=O)[O-])cc1)C(Cl)(Cl)Cl (stereo not drawn) ?
Cl transport mod: inactive; L major viab: 100; WT yeast gro inh: inactive; m-calpain inh: inactive; ROMK primary: inactive

How did CCC(C)Nc1nc(Cl)nc(NCCOc2ccccc2)n1 (stereo not drawn) do in these assays?
Cl transport mod: inactive; L major viab: 79.7; WT yeast gro inh: inactive; m-calpain inh: inactive; ROMK primary: inactive

Results for O=C(Nc1ccccc1)C1=C[C@@H](c2ccc(Br)cc2)C[C@@H](OCc2ccc(CO)cc2)O1 ?
Cl transport mod: inactive; L major viab: 56; WT yeast gro inh: inactive; m-calpain inh: inactive

Results for O=C(Nc1ccccc1Sc1ccccc1)c1ccc(F)cc1 ?
Cl transport mod: inactive; L major viab: inactive; WT yeast gro inh: 77.8; m-calpain inh: inactive; ROMK primary: inactive
